# Assay outcomes as filed in PubChem.
# KCNH2 3.1 block – qHTS for Inhibitors of KCHN2 3.1: Mutant qHTS; activity change, % (tested at about 1.8 µM); U2OS KCNH2 3.1, thallium flux FluxOr; hits give low values; 340,000 compounds, 0.95% hits; Potassium voltage-gated channel subfamily H member 2, brain isoform KCNH2 3.1 (human);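 active means maximum activity change below -70%; inconclusive means maximum activity change from -70% to -50%; inactive means maximum activity change above -50%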;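 further: thallium influx rate constant from kinetic fluorescence after stimulation buffer; on the % scale 0 is the no-effect control and ±100 the full control effect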
#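 Steps: virus added to U2OS suspension (4 h, RT, dark); medium with 10% FBS added, cells plated, 37 C overnight; FluxOr/Red40 loading buffer 45 min RT; stimulation buffer, 2 min kinetic read; rate constant normalized.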
# GRP78 ERSR act – qHTS for Inducers of the Endoplasmic Reticulum Stress Response (ERSR) in Human Glioma: qHTS; U87-MG GRP78 promoter luciferase reporter, 16 h; Potency, µM, inactives show top-dose activation, actives largely listed as activators; 420,000 compounds, 0.02% hits; AID 602332, 2012; active means well fitted activation curve with a large enough effect; inconclusive means small, poorly fitted or top-dose-only effect; inactive means no such curve, though single readings can be large or run the other way; further: potency means the concentration at half of the fitted maximal effect; series mostly up to about 76 µM; % of control where 0% means no effect; nearly all actives have a fitted effect of over 35% in size
#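 Stably transfected U87-MG human glioma cells carrying a GRP78-based luminescent sensor were seeded at 1000 cells/well, pin-dosed with compounds and incubated 16 h. Luciferase reagent was then added, and end-point luminescence was read after 10 min at room temperature.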
# hERG WT inh – qHTS for Inhibitors of KCHN2 3.1: Wildtype qHTS; U2OS, BacMam KCNH2, thallium flux FluxOr; hits give low values; activity change, % at 1.84 µM; 340,000 compounds, 0.37% hits;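 active means maximum activity change below -70%; inconclusive means maximum activity change between -70% and -50%; inactive means maximum activity change above -50%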; further: on the % scale 0 is the no-effect control and ±100 the full control effect
# Target sequence (Q12809 whole entry, looked up): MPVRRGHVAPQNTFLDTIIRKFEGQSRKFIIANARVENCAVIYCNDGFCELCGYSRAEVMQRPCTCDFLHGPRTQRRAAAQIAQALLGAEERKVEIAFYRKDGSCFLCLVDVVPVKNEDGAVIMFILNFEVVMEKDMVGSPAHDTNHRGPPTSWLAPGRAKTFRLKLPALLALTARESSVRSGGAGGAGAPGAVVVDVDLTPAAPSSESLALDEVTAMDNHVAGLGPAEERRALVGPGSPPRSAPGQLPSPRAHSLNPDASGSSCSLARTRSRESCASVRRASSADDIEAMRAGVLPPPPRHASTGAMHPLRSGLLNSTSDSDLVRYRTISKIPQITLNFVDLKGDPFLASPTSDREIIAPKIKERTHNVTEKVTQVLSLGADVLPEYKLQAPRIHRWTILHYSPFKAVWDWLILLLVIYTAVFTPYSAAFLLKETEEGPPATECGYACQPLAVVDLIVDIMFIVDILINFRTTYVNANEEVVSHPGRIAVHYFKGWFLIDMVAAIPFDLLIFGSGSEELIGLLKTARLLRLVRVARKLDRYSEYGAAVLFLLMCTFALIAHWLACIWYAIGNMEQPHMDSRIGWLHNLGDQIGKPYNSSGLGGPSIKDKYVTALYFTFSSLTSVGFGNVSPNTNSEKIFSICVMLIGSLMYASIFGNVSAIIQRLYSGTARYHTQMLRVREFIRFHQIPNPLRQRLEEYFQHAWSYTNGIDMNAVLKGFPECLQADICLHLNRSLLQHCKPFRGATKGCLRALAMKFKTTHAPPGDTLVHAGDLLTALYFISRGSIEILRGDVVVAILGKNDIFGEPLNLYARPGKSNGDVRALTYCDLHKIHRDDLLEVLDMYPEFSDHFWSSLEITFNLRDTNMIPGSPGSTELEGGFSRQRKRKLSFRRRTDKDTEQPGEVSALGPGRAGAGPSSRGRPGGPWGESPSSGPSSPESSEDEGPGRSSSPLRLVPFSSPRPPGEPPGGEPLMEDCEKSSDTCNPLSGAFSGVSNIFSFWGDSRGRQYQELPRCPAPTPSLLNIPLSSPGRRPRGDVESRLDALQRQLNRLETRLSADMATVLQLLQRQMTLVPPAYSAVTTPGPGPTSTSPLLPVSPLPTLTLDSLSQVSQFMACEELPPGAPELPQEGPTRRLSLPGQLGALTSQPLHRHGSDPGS
#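 U2OS cells were transduced with wild-type KCNH2 virus (2.03 x 10^8 / mL) for 4 h at room temperature, then cultured overnight at 37 C. Thallium flux was read with FluxOr dye. Rate constants were normalized to DMSO controls.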
# TRPML1 ag – qHTS for Agonists of the Human Mucolipin Transient Receptor Potential 1 (TRPML1) | Mucolipin-1 (Homo sapiens), Q9GZU1 | TRPML1-expressing cells, Ca2+ dye fluorescence, FDSS | activation, % (test concentration not listed) | 410,000 compounds, 0.12% hits | AID 624414, 2012; in the data active means activation above about 50%; inconclusive means mostly about 30% to 49%; further: 0% is about no effect
#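 Cells: TRPML1-DL, 1X Tet inducer, ~16 h at 37 degrees C/5% CO2. Dye: ABD Ca8 no-wash + quencher, 45-90 min RT. Read: 10 s baseline, compound add, 110 s agonist phase; 54-4 EC80 (4uM final), 110 s antagonist phase.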
# PTAP TSG101 blk – qHTS Assay for Iinhibitors of HIV-1 Budding by Blocking the Interaction of PTAP/TSG101. Fluorescence polarization, FITC-PTAP peptide / Tsg101 binding. 340,000 tested, under 10 active. AID 493005, 2010. Tumor susceptibility gene 101 protein (Homo sapiens), Q99816. Potency, µM (doses to about 115 µM), inactives show top-dose activity change, negative = inhibition, hits mostly inhibitors; active means well fitted inhibition curve with a large enough effect in the main read-out, with a control signal flat, not every such curve was filed as active; inconclusive means small, poorly fitted or top-dose-only effect, or effect the other way, or a change in a side signal; inactive means no such curve, though single readings can be large or run the other way; further: potency means the concentration at half of the fitted maximal effect; % of control where 0% means no effect
#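 Tsg101 binding domain (10 uM final) was mixed with compound and a FITC-labeled PTAP peptide (50 nM final) in HEPES pH 7.5 buffer with NaCl, Tween 20, EDTA and TCEP; fluorescence polarization was read after 20 min at r.t.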
# TRPML1 blocker – qHTS for Inhibitors of the Human Mucolipin Transient Receptor Potential 1 (TRPML1); Mucolipin-1 (Homo sapiens), Q9GZU1; TRPML1-inducible cells, Ca2+ dye fluorescence, FDSS; hits give low values; inhibition of EC80 agonist-evoked calcium signal; activity change, negative = inhibition, % (no concentration beside the values); 390,000 compounds, 0.02% hits; AID 624415, 2012; in the data active means activity change below about -50%; inconclusive means between about -30% and that limit;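 further: stimulus is agonist 54-4 at its EC80 concentration; on the % scale 0 is the no-effect control and ±100 the full control effect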
#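 Calcium fluorescence in TRPML1-DL cells induced overnight with Tet: a 110 s read after compound pin addition, then a 110 s antagonist read after challenge with 54-4 at 4 uM final (EC80).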
# The depositor's hits bear a star; i = inactive; ? = inconclusive; nt = no result given. Shown are actives, neighbours in structure and some others; about 1% of the full set was active somewhere.
SMILES,KCNH2 3.1 block,GRP78 ERSR act,hERG WT inh,TRPML1 ag,PTAP TSG101 blk,TRPML1 blocker
CCOc1ccc2cc(S(=O)(=O)n3ccnc3C)ccc2c1,-5,-4%,-3,0,0%,-19
O=C(CN1CCN(C(=O)c2ccccc2)CC1)Nc1ncc(Br)cc1Br,-85*,-3%,-20,1,1%,-16
CCc1noc(C)c1C(=O)N1CCOc2ccc(CN3CCCC(C(=O)c4cccnc4)C3)cc2C1 (stereo not drawn),nt,-5%,nt,nt,nt,nt
COc1ccccc1C(=O)Nc1cc2c(cc1C(=O)O)OCCCO2,-80*,1%,-2,0,2%,-17
COc1ccccc1-c1ccnc(-n2ncc(C(=O)N3CCCCC3c3cccnc3)c2C)n1 (stereo not drawn),nt,2%,nt,nt,nt,nt
CCN(CCCC(=O)c1ccc(F)cc1)CCc1ccccc1,-90*,2%,?,0,1%,-6
COc1cccc(CNC(=O)c2c(OC)cc(=O)n3c2CCN(C(=O)c2ccc(C)nc2)CC3)c1,nt,-3%,nt,nt,nt,nt
Cc1ccc(S(=O)(=O)N2CCN(C(=O)CCc3c[nH]c4ccccc34)CC2)cc1,4,-4%,-4,-1,-5%,-3
Clc1ccc(Cn2nnc(-c3ccc(N4CCOCC4)cc3)n2)cc1,-73*,-1%,-18,-1,1%,-18
O=[N+]([O-])c1ccc(/C=C/C2=NN(c3ccccc3)C(c3ccco3)C2)o1 (stereo not drawn),-73*,-2%,-45,19,0%,-6
Cc1ccc(N=Nc2c(C)[nH]n(-c3ccccc3)c2=O)cc1Br,2,-1%,0,nt,-7%,nt
O=[N+]([O-])c1ccc2nc[nH]c2c1,-84*,-1%,-17,2,-4%,-5
CCOc1ccc(C(=O)Nc2cccc(-c3cc4ccccc4oc3=O)c2)cc1[N+](=O)[O-],-93*,-6%,?,-1,-6%,-4
COC(=O)c1ccc(-n2c(C)cc(C(=O)CSc3ccc(NC(C)=O)cc3)c2C)cc1,-120*,1%,2,4,-1%,-10
COc1ccc(C(CNC(=O)c2ccc(S(=O)(=O)N3CC(C)CC(C)C3)cc2)N(C)C)cc1 (stereo not drawn),-11,-3%,-83*,7,-11%,29
O=S(=O)(O)OCC1OC(OC2(COS(=O)(=O)O)OC(COS(=O)(=O)O)C(OS(=O)(=O)O)C2OS(=O)(=O)O)C(OS(=O)(=O)O)C(OS(=O)(=O)O)C1OS(=O)(=O)O (stereo not drawn),nt,-4%,nt,nt,nt,nt
CC[N+](C)(C)c1ccc(/C=C/c2ccc3ccccc3n2)cc1,nt,-10%,nt,0,nt,nt
CCOc1ccc2nc(NC(=O)c3cccc(-c4cc5ccccc5oc4=O)c3)sc2c1,-10,?,14,0,5%,7
CCOC(=O)N1CCC2CC1c1cc(-c3cccc(OC)c3)ccc12 (stereo not drawn),-15,-2%,-116*,0,-1%,8
COc1ccc(N(C(=O)c2ccccc2)S(=O)(=O)c2cccs2)cc1,8,32µM*,-7,2,-2%,17
Cc1nn(C)cc1CNc1nc(C)c(-c2ccn(CC3COc4ccccc4O3)n2)s1 (stereo not drawn),nt,0%,nt,nt,nt,nt
CCOC(=O)c1ccc(NC(=O)CSc2nnnn2C2CCCCC2)cc1,8,-1%,3,-1,-3%,2
COc1ccc(CNC(=O)CN(Cc2ccccc2F)C(=O)c2csnn2)cc1,-2,1%,-5,0,-4%,1
COc1cccc(C(=O)NC(C)c2nnc3n2CCN(CC=C(C)C)CC3)c1 (stereo not drawn),nt,-5%,nt,nt,nt,nt
O=C(NCC1Cc2cccc(-c3cnccn3)c2O1)c1ccc2c(c1)OCCO2 (stereo not drawn),nt,0%,nt,nt,nt,nt
SMILES,KCNH2 3.1 block,GRP78 ERSR act,hERG WT inh,TRPML1 ag,PTAP TSG101 blk,TRPML1 blocker
CC(C)C[C@H](NC(=O)c1nc[nH]c1C(=O)N1CCN(c2ccccc2)CC1)C(=O)OCc1ccccc1,-78*,-10%,-1,3,-12%,32
CSc1nnc(CNC(=O)c2c(-c3ccccc3)noc2C)n1-c1ccc(F)cc1,nt,-4%,nt,nt,nt,nt
COc1ccccc1NC(=O)Cn1cc(C#N)c2ccccc21,5,-2%,-254*,2,-2%,9
CCOc1ccc(C(=O)Nc2ccc(NC(=O)c3cccs3)cc2)cc1[N+](=O)[O-],-99*,-3%,-81*,1,1%,27
O=C(NC1CC1)C1=C[C@H](c2ccccc2)C[C@H](OCc2ccc(CO)cc2)O1,-181*,-3%,-11,-1,0%,-14
CC(C)(C)OC(=O)N[C@@H](C(=O)OC(C)(C)C)c1ccccc1,-86*,-3%,-9,1,-2%,26
Cc1nc(N2CCN(c3ccccn3)CC2)c2c(C)c(C(=O)Nc3c(F)cc(F)cc3Br)sc2n1,-95*,3%,-28,15,-2%,-11
COc1ccc(OCC(=O)c2c[nH]c3ccccc23)cc1,9,17%,8,0,1%,-4
O=C(NCC1Cc2cc(F)cc(-c3cnccn3)c2O1)c1cccc(-c2ccccc2F)c1 (stereo not drawn),nt,-2%,nt,nt,nt,nt
Cc1cnc(-n2ncc(C(=O)NCc3ccncc3)c2C2CC2)nc1-c1cccs1,nt,-2%,nt,nt,nt,nt
Cc1ccc(S(=O)(=O)NCc2ccc(N3CCN(C(=O)OC(C)(C)C)CC3)cc2)cc1,5,-2%,-5,3,5%,?
Cc1ccc(-c2cc(C(=O)N3CCN(c4ncccn4)CC3)c3ccccc3n2)cc1,-71*,-6%,-7,2,0%,19
